Values joined by “and” are separate entries in the source; they are usually repeats but may differ in a detail not shown here. Equal entries are not always repeated. In all, about 310,000 compounds went through this assay and about 11,000 (3.5%) were called active. Roughly 4% stayed inconclusive and do not appear here. This excerpt belongs to a sample that is enriched for actives. A number with no mark means an inactive call. Calls come from the whole dose curve; as a rule, active = well fitted inhibition curve with a large enough effect; inconclusive = small, poorly fitted or top-dose-only effect, or another doubt; inactive = no such curve, though single readings can be large or run the other way.
Potency is the fitted concentration of half-maximal effect.

The assay deals with 4'-phosphopantetheinyl transferase ffp (Bacillus subtilis) (UniProt Q9F4F7). Kind of assay: qHTS Assay for Inhibitors of Bacillus subtilis Sfp phosphopantetheinyl transferase (PPTase).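 For largest response in the series, negative = inhibition: 0% = enzyme reaction without inhibitor and -100% = no enzyme wells.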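 Note: the enzyme is Sfp with the accession as filed and its product quenches rhodamine fluorescence.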 Particulars: Biochemical Sfp PPTase activity. The source says: Assay Submitter: Michael Burkart, University of California, San Diego
Screening Center PI: Austin, C.P.
Screening Center: NIH Chemical Genomics Center [NCGC]
The covalent attachment of a phosphopantetheinyl (4'-PP) arm to a variety of synthases and other proteins is a key posttranslational protein modification. The 4'-PP is installed on the proteins post-translationally from coenzyme A (CoA) on a conserved serine residue by action of phosphopantetheinyl transferase (PPTase) enzymes. Phosphopantetheinylation is essential for synthase activity, and removal of the PPTase gene precludes natural product synthesis in microorganisms, or in the case of fatty acid biosynthesis, renders the organism unviable. PPTase enzymes belong to a distinct structural superfamily. Within bacteria, these enzymes are grouped into two classes based upon primary structure, the AcpS-Type and Sfp-Type PPTases.
Sfp-type PPTases, corresponding to an activator of surfactin production in Bacillus subtilis, are responsible for modifying type I polyketide and nonribosomal peptide synthases of prokaryotes. Sfp-type PPTases are responsible for the activation of a variety of pathogen-associated virulence factors. Among these compounds are toxins such as mycolactone from Mycobacterium ulcerans, siderophores such as vibriobactin from Vibrio cholerae or mycobactin from Mycobacterium tuberculosis, as well as the mycolic acids which form the waxy cell wall of Mycobacteria. The biosyntheses of these natural products are considered attractive targets for drug design.
In search of small molecule Sfp-PPTase inhibitors, a fluorescence quenching assay was developed for detection of Bacillus subtilis Sfp-PPTase enzymatic activity in a miniaturized high-throughput format. The consensus ybbr acceptor peptide […] was N-terminally labeled with Black Hole Quencher-2 (BHQ-2) and used in combination with rhodamine-labeled coenzyme A as a co-substrate.
Inhibition of Sfp-PPTase was detected by recording the fluorescence intensity change over a 30-minute reaction period at a 525 nm excitation and 598 nm emission. Reagents were supplied by Michael Burkart and Timothy Foley, University of California at San Diego.
This BioAssay deposition is for validation of the developed Sfp-PPtase assay.
Assay Buffer: 50 mM Hepes-Na pH 7.6, 10 mM MgCl2, 0.01% Nonidet P-40, and 0.01% BSA.
3 uL of Sfp-PPTase enzyme (final concentration 15 nM) and 1 uL of substrate mixture (final concentration for rhodamine-CoA and BHQ-2-YbbR 5 uM and 12.5 uM, respectively) dispensed in columns 1, 2, 5 - 48. Columns 1 and 2 used to generate neutral control (uninhibited reaction)
Three uL of reagents, consisting of buffer (in columns 3 and 4 as negative control) and Sfp-PPTase (in columns 1, 2, 5 - 48) were dispensed into 1,536-well Greiner black solid bottom plate. Compounds (23 nL) were transferred via Kalypsys pintool equipped with 1,536-pin array. The plate was incubated for 15 min at room temperature, followed by the addition of 1 uL substrate to start the reaction. The plate was then centrifuged at 1000 rpm for 15 seconds, and the fluorescence intensity recorded on a ViewLux High-throughput CCD imager (Perkin-Elmer) using standard BODIPY optics (525 nm excitation and 598 nm emission). The plate was then incubated for 30 minutes, and a second read on the ViewLux was performed. The fluorescence intensity difference over the 30-minute period was used to calculate the respective reaction rate for each well.
Regarding `CC(C)c1ccc(-c2nn[nH]n2)cc1`, the largest response in the series, negative = inhibition was 21.7%.

Consider `CCOc1cc2[nH]c(=S)n(CCN3CCCCC3C)c(=O)c2cc1OCC` (centres undefined), for which the largest response in the series, negative = inhibition was -4.39%.

In the case of `Fc1ccc(/C=N/Nc2nc(-c3cccnc3)nc3ccccc23)cc1`, the Potency was 31.6 µM (active).

For `O=S(=O)(NC1CC1)c1ccc(Cl)cc1`, the largest response in the series, negative = inhibition is 10.7%.

On to `O=C1NC(c2ccncc2)Nc2sc3c(c21)CCCC3` (centres undefined), for which the Potency is 35.5 µM (active).

In the case of `COc1ccc([N+](=O)[O-])cc1NCC(=O)c1ccc(C)cc1`, the largest response in the series, negative = inhibition was -11.6%.

As for `CC1CN(C(=S)Nc2ccccc2F)CC(C)O1` (centres undefined), the largest response in the series, negative = inhibition was -11.5%.

For the molecule `CCOC(=O)c1c(C)[nH]c2c1-c1ccccc1C(=O)C2=O`, the largest response in the series, negative = inhibition is 4.96%.

Turning to `COc1ccc(CNC(=O)CN(C(=O)c2csnn2)c2cnc3ccccc3c2)cc1`, the largest response in the series, negative = inhibition is 15.4%.

`CCCOc1ccc(Cn2c(O)cc(=O)[nH]c2=O)cc1`: the Potency is 44.7 µM (active).

For the molecule `O=C(CNC(=O)c1ccccc1)Oc1ccc([N+](=O)[O-])cc1`, the largest response in the series, negative = inhibition was 7.55%.

As to `COc1cc(C(C(=O)NC2CCCC2)N(C(=O)c2ccco2)c2ccccc2C(C)=O)cc(OC)c1OC` (centres undefined), the largest response in the series, negative = inhibition was 9.66%.

Consider `CC(=O)NS(=O)(=O)c1ccc(N/C(N)=N/c2nc(C)cc(C)n2)cc1`, for which the largest response in the series, negative = inhibition is 6.28%.

As to `COc1cccc2cc(-c3cc(=O)oc4cc(C)c(O)cc34)oc12`, the largest response in the series, negative = inhibition is -19.1%.

For `CC(=O)Nc1ccc(N2C(=O)CC(Sc3nccc(C)n3)C2=O)cc1` (centres undefined), the largest response in the series, negative = inhibition is 11.7%.

On to `CCOCCCNC(=O)C1(O)c2cc(Br)ccc2NC(=O)N1c1ccc(C)c(C)c1` (centres undefined), for which the largest response in the series, negative = inhibition was -2.61%.

Take `Cc1ccc(CS(=O)(=O)c2ncc(Cl)c(C(=O)Nc3nnc(C)s3)n2)cc1`: the largest response in the series, negative = inhibition is -13.2%.

As to `CC(=O)OC(COc1ccc(F)cc1)Cn1cnc2ccccc21` (centres undefined), the largest response in the series, negative = inhibition is -2.66%.

As for `Cc1ccc2c(N)c(C(=O)c3ccccc3)sc2n1`, the largest response in the series, negative = inhibition is -25.4%.

With `CNC(=O)[C@]1(C(F)(F)F)C[C@H](CCc2ccccc2)CCCO1`, the largest response in the series, negative = inhibition was -10.7%.

For `NS(=O)(=O)c1cccc(NC(=O)CSc2nc3ccccc3n2-c2ccccc2)c1`, the Potency is 79.4 µM (active).

As for `C/C=C(/C)C(=O)Nc1cccc(C2=NOC3(C2)C[C@@H](C(N)=O)N(C(=O)C2(C)CC2)C3)c1` (some centres undefined), the largest response in the series, negative = inhibition is -3.68%.

Turning to `O=S(=O)(c1ccc(Cl)cc1)c1nc(-c2ccco2)oc1N1CCCCC1`, the largest response in the series, negative = inhibition is -3.63%.

`CC(C)(C)NCCCOc1ccc(Cl)cc1C(C)(C)C`: the Potency was 50.1 µM (active).

In the case of `Cc1ccc2occ(/C=N/NC(=O)c3ccccc3C)c(=O)c2c1`, the largest response in the series, negative = inhibition is 18.5%.

`COc1ccc(OC)c(-c2c(=O)n(OCc3ccccc3Br)c3ccccc3[n+]2[O-])c1`: the largest response in the series, negative = inhibition is 9.79%.

`O=C(Nn1cnnc1)c1ccc([N+](=O)[O-])cc1`: the largest response in the series, negative = inhibition is 13.2%.

With `COc1cc(OC)c(OC)cc1CN1CCN(C(=O)c2cccc3ccccc23)CC1`, the largest response in the series, negative = inhibition is -29.2%.

Take `N#C/C(=C\c1ccc(O)c(O)c1)C(N)=O`: the Potency was 79.4 µM (active) and 56.2 µM (active).

In the case of `CC(C)=C1SC(N2CCN(c3cccc(C)c3)CC2)=NC1=O`, the largest response in the series, negative = inhibition is -3.03%.

With `COC(=O)NNC1=CC(=O)CC(C)(C)C1`, the largest response in the series, negative = inhibition was -3.96%.

`O=C1c2ccccc2C(=O)N1c1cccc2ccccc12`: the largest response in the series, negative = inhibition is 4.99%.

`COc1cc(C(=S)N2CCOCC2)cc(OC)c1OC(=O)c1ccc([N+](=O)[O-])cc1[N+](=O)[O-]`: the largest response in the series, negative = inhibition was 7.82%.

Consider `COc1ccc(-c2nc3ccccc3c(=O)n2CCc2ccc(O)cc2)cc1`, for which the largest response in the series, negative = inhibition was -0.523%.

Turning to `COC(=O)/C(=C\Nc1ccccc1)NC(=O)c1ccc(Cl)cc1Cl`, the Potency was 79.4 µM (active).

Turning to `O=C(Nc1ccc2nccnc2c1)c1ccco1`, the largest response in the series, negative = inhibition was 15.4%.

Turning to `COc1ccc(C2c3[nH]c4ccccc4c3C[C@H]3C(=O)N(CC(C)C)CC(=O)N23)c(OC)c1` (some centres undefined), the largest response in the series, negative = inhibition is -0.0198%.

Turning to `COc1cc(CN2CCC(C(N)=O)CC2)ccc1OCc1ccccc1`, the largest response in the series, negative = inhibition was -21.1%.

In the case of `C=C1C(=O)C23C(O)C1CCC2[C@]12COC3(O)C(O)C1C(C)(C)CC[C@H]2O` (some centres undefined), the largest response in the series, negative = inhibition is -81.1%.

For `CC(C)Cn1cnc2c1c(=O)n(CC(=O)NN)c(=O)n2Cc1ccccc1`, the largest response in the series, negative = inhibition is 10.8%.

On to `COc1ccc2c(c1)CC[C@@H]1[C@@H]2CC[C@]2(C)C(=O)CC[C@@H]12`, for which the Potency is 50.1 µM (active).

As to `COc1ccc(-n2c(-c3ccc(OC)c(OC)c3)n[nH]c2=S)cc1`, the largest response in the series, negative = inhibition was -14.3%.

As to `COc1ccc(CNc2ncncc2-c2ccccc2C)c(OC)c1`, the largest response in the series, negative = inhibition was -23.8%.

Consider `COC(=O)C1=C(C)NC2=C(C(=O)c3ccccc32)C1c1ccc(-c2ccc(C(=O)O)cc2)o1` (centres undefined), for which the Potency was 14.1 µM (active).

For the origin of these results see PubChem BioAssay AID1490 (National Center for Advancing Translational Sciences (NCATS), 2009).
